In PubChem BioAssay:

Assay: COS7 lysate on small-molecule microarray, probe aHis, 635 nm (AID 1123);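 also: z-score combines 667nm fluorescence intensity with signal-to-noise per printed compound spot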
Details: COS7 cell lysate, fluorescence, higher = more signal
With `COC(=O)[C@@]1(Cc2ccc(OC)cc2)[C@H]2c3cc(C(=O)N(C)C)n(Cc4c(OC)[nH]cc(C)c4=O)c3C[C@H]2CN1C(=O)c1ccccc1` the composite z-score was 1.57. Compound `CC(C)NC(=O)[C@@H]1c2ccccc2C(=O)N(Cc2ccccc2)[C@H]1c1ccc(CO)cc1` has a composite z-score of 2.01. Compound `O=C1C=CC(=O)[C@@H]2CC(COc3ccccc3)=C3[C@@H](CCc4ccccc4)OB(O)C[C@@H]3[C@H]12` has a composite z-score of 0.113. `C=CCC(OC(C)=O)[C@@H]1[C@@H](N(Cc2cccc3ccccc23)C(=O)c2cccc3ccccc23)c2cc(OCCCO)ccc2N1C(=O)c1ccc2ccccc2n1` (some centres undefined) gave a composite z-score of 0.656. Compound `O=C1[C@]2(CO)C=C(Br)[C@@H](C[C@@H]2c2ccccc2)[C@@]12CO2` has a composite z-score of -0.307. In the case of `COCC1=C2[C@@H](CCc3ccccc3)OB(O)C[C@@H]2[C@@H]2C(=O)N(Cc3ccccc3)C(=O)[C@@H]2C1`, the composite z-score is reported as 0.532. With `CCOC(=O)C1=CC[C@@H](c2ccccc2)N(S(=O)(=O)c2ccc(C)cc2)[C@H]1C(=O)OCC` the composite z-score was 1.22. `Cc1ccccc1C(O)C1C=CC2C(=O)N(C)C(=O)C2N1Nc1ccccc1` (centres undefined) gave a composite z-score of 2.05. Work on `C=CCC(OC(C)=O)[C@@H]1[C@@H](N(Cc2ccc(-c3ccccc3)cc2)C(=O)Cc2ccc(OC)cc2)c2cc(OCCCO)ccc2N1C(=O)c1ccc2ccccc2n1` (some centres undefined) yielded a composite z-score of 0.514. `CCN(CC)c1ccc(N2CC=CC34O[C@@H]5C=CCCOC(=O)C5[C@H]3C(=O)N(CCCCCO)[C@@H]4C2=O)cc1` (some centres undefined) showed a composite z-score of 0.395. `C[C@]1(C(=O)NCc2ccccc2)c2ccccc2C(=O)N(Cc2ccc(OC(F)(F)F)cc2)[C@H]1c1ccc(CO)cc1` showed a composite z-score of 1.78. Work on `CC(=O)Nc1cc(Br)ccc1C(=O)O` yielded a composite z-score of 0.385. `COC(=O)C[C@H]1O[C@]2(C(=O)N(Cc3ccccc3)c3ccc(NC(C)=O)cc32)[C@@H](C)[C@@H]1[Si](C)(C)c1ccc(OC)cc1` showed a composite z-score of 0.696. `COCCOC(=O)N1C(=O)[C@@]2(c3cc(C#CCC(C(=O)OC)C(=O)OC)ccc31)[C@H](C(=O)N1CCN(c3ncccn3)CC1)[C@H]1C(=O)O[C@H](c3ccccc3)[C@H](c3ccccc3)N1[C@@H]2c1ccc(OCCO)cc1` gave a composite z-score of 1.35. With `O=c1cccc(C=Cc2ccccc2)o1` the composite z-score was -0.386. `CCCCC(CC)C(O)C1C=CC2C(=O)N(c3ccccc3)C(=O)C2N1Nc1ccccc1` (centres undefined) gave a composite z-score of 2.28. With `COc1ccc([Si](C)(C)[C@@H]2[C@@H](CC(=O)N(CCO)Cc3ccccc3)O[C@]3(C(=O)N(C)c4ccccc43)[C@H]2C)cc1` the composite z-score was 0.855. `CC(C)C[C@@H]1NC(=O)[C@H]2C[C@@H](C(=O)NCCCCCNC(=O)CS)[C@@H](c3cccc(OCCO)c3)N2C1=O` gave a composite z-score of 1.32. Work on `O=C(OCCF)C1=CCC(c2cccc(Cl)c2)O1` (centres undefined) yielded a composite z-score of 0.751. With `O=C(O)[C@@]1(Cc2ccccc2)N=C(c2ccc(OCCCO)cc2)O[C@H]1c1ccccc1` the composite z-score was 1.29. With `CO[C@H]1O[C@H](CO)[C@@H](OC(=O)Nc2ccc(Oc3ccccc3)cc2)[C@H](OC(=O)Nc2ccccc2)[C@H]1OC(=O)Nc1ccccc1` the composite z-score was 2.09. `O=C(CS)NCCCCCCNC(=O)[C@H]1C[C@H]2C(=O)NCC(=O)N2[C@H]1c1ccc(O)cc1` showed a composite z-score of 0.677. For `COCCOC(=O)N1C(=O)[C@@]2(c3cc(C#CCCO)ccc31)[C@H](c1ccc(O)cc1)N1[C@H](c3ccccc3)[C@H](c3ccccc3)OC(=O)[C@H]1[C@@H]2C(N)=O`, the composite z-score was 0.831. `CC(C)(C)N1CC=CC23O[C@@H]4/C=C\CCCOC(=O)C4[C@H]2C(=O)N(CCO)[C@@H]3C1=O` (some centres undefined) showed a composite z-score of 0.575.

Assay: compound binding in COS7 lysate, probe aLAP1, primary screen, cell lysate, small-molecule microarray (AID 1124);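 also: lysate comes from COS7 cells expressing LAP1 and is applied at 0.3 µg/mL; score merges spot fluorescence near 667 nm with signal-to-noise over triplicate slides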
Details: probe aLAP1, fluorescence, higher = more signal
With `COc1cc(CO)ccc1OC(C)=O` the composite z-score was 0.356. For `COc1ccc(C#Cc2ccc3c(c2)[C@]2(C(=O)N3)[C@H](c3ccc(O)cc3)N3[C@H](c4ccccc4)[C@H](c4ccccc4)OC(=O)[C@H]3[C@@H]2C(=O)N2CCCCCCC2)cc1`, the composite z-score was 0.998. `CN1C=C(C(=O)OCCS(C)(=O)=O)C(C(=O)OCCS(C)(=O)=O)=CC(CCCO)=CC1C1CC1` (centres undefined) showed a composite z-score of -0.0075. Work on `COCCOC(=O)N1C(=O)[C@@]2(c3cc(C#CCC(C(=O)OC)C(=O)OC)ccc31)[C@H](c1ccc(O)cc1)N1[C@H](c3ccccc3)[C@H](c3ccccc3)OC(=O)[C@H]1[C@@H]2C(N)=O` yielded a composite z-score of 0.647. Compound `COc1ccc(NN2C(C(O)c3ccc(OC)c(OCc4ccccc4)c3)C=CC3C(=O)N(C4CCCCC4)C(=O)C32)cc1` (centres undefined) has a composite z-score of 0.0516. Compound `CC(C)N1CC=CC23O[C@@H]4C=CCOC(=O)[C@@H]4[C@H]2C(=O)N(CCO)[C@@H]3C1=O` (some centres undefined) has a composite z-score of -0.252. In the case of `O=C1c2ccccc2[C@@]2(Cc3ccccc3N(Cc3ccccc3)C2=O)[C@H](c2ccc(CO)cc2)N1C1CCCCC1`, the composite z-score is reported as 0.432. Work on `CO[C@H]1O[C@H](CO)[C@@H](OC(=O)Nc2ccc3c(c2)OCO3)[C@H](OC(=O)Nc2ccccc2)[C@H]1OC(=O)Nc1ccccc1` yielded a composite z-score of 0.637. `CC(C)C[C@@H]1NC(=O)[C@@H]2C[C@H](C(=O)NCCCCCC[N+](C)(C)C)[C@H](c3ccc(O)cc3)N2C1=O` showed a composite z-score of 0.301. Work on `N#Cc1ccc(NN2C(C(O)C3CCCCC3)C=CC3C(=O)N(c4ccccc4)C(=O)C32)cc1` (centres undefined) yielded a composite z-score of 0.236. Compound `O=c1oc(-c2ccccc2)nc2cc(Br)ccc12` has a composite z-score of 0.107. In the case of `COC(=O)[C@@]1(Cc2ccc(OC)cc2)[C@H]2c3cc(C(=O)N(C)C)n(Cc4c(OC)[nH]cc(C)c4=O)c3C[C@H]2CN1C(=O)c1ccccc1`, the composite z-score is reported as -0.155. In the case of `CC(C)NC(=O)[C@@H]1c2ccccc2C(=O)N(Cc2ccccc2)[C@H]1c1ccc(CO)cc1`, the composite z-score is reported as 0.821. Work on `O=C1C=CC(=O)[C@@H]2CC(COc3ccccc3)=C3[C@@H](CCc4ccccc4)OB(O)C[C@@H]3[C@H]12` yielded a composite z-score of -0.17. `C=CCC(OC(C)=O)[C@@H]1[C@@H](N(Cc2cccc3ccccc23)C(=O)c2cccc3ccccc23)c2cc(OCCCO)ccc2N1C(=O)c1ccc2ccccc2n1` (some centres undefined) showed a composite z-score of -0.342. For `O=C1[C@]2(CO)C=C(Br)[C@@H](C[C@@H]2c2ccccc2)[C@@]12CO2`, the composite z-score was -0.139. `COCC1=C2[C@@H](CCc3ccccc3)OB(O)C[C@@H]2[C@@H]2C(=O)N(Cc3ccccc3)C(=O)[C@@H]2C1` showed a composite z-score of -0.0804. Work on `CCOC(=O)C1=CC[C@@H](c2ccccc2)N(S(=O)(=O)c2ccc(C)cc2)[C@H]1C(=O)OCC` yielded a composite z-score of 0.748. For `Cc1ccccc1C(O)C1C=CC2C(=O)N(C)C(=O)C2N1Nc1ccccc1` (centres undefined), the composite z-score was 0.415. In the case of `C=CCC(OC(C)=O)[C@@H]1[C@@H](N(Cc2ccc(-c3ccccc3)cc2)C(=O)Cc2ccc(OC)cc2)c2cc(OCCCO)ccc2N1C(=O)c1ccc2ccccc2n1` (some centres undefined), the composite z-score is reported as 0.123. Work on `CCN(CC)c1ccc(N2CC=CC34O[C@@H]5C=CCCOC(=O)C5[C@H]3C(=O)N(CCCCCO)[C@@H]4C2=O)cc1` (some centres undefined) yielded a composite z-score of 0.483. For `C[C@]1(C(=O)NCc2ccccc2)c2ccccc2C(=O)N(Cc2ccc(OC(F)(F)F)cc2)[C@H]1c1ccc(CO)cc1`, the composite z-score was 0.107. `CC(=O)Nc1cc(Br)ccc1C(=O)O` gave a composite z-score of -0.0197. `COC(=O)C[C@H]1O[C@]2(C(=O)N(Cc3ccccc3)c3ccc(NC(C)=O)cc32)[C@@H](C)[C@@H]1[Si](C)(C)c1ccc(OC)cc1` gave a composite z-score of 0.189. `COCCOC(=O)N1C(=O)[C@@]2(c3cc(C#CCC(C(=O)OC)C(=O)OC)ccc31)[C@H](C(=O)N1CCN(c3ncccn3)CC1)[C@H]1C(=O)O[C@H](c3ccccc3)[C@H](c3ccccc3)N1[C@@H]2c1ccc(OCCO)cc1` showed a composite z-score of 0.522. Work on `O=c1cccc(C=Cc2ccccc2)o1` yielded a composite z-score of 0.224. In the case of `CCCCC(CC)C(O)C1C=CC2C(=O)N(c3ccccc3)C(=O)C2N1Nc1ccccc1` (centres undefined), the composite z-score is reported as 0.297. In the case of `COc1ccc([Si](C)(C)[C@@H]2[C@@H](CC(=O)N(CCO)Cc3ccccc3)O[C@]3(C(=O)N(C)c4ccccc43)[C@H]2C)cc1`, the composite z-score is reported as 0.0123. `CC(C)C[C@@H]1NC(=O)[C@H]2C[C@@H](C(=O)NCCCCCNC(=O)CS)[C@@H](c3cccc(OCCO)c3)N2C1=O` showed a composite z-score of 0.438. With `O=C(OCCF)C1=CCC(c2cccc(Cl)c2)O1` (centres undefined) the composite z-score was 0.142. In the case of `O=C(O)[C@@]1(Cc2ccccc2)N=C(c2ccc(OCCCO)cc2)O[C@H]1c1ccccc1`, the composite z-score is reported as -0.183. Work on `CO[C@H]1O[C@H](CO)[C@@H](OC(=O)Nc2ccc(Oc3ccccc3)cc2)[C@H](OC(=O)Nc2ccccc2)[C@H]1OC(=O)Nc1ccccc1` yielded a composite z-score of -0.0652. Compound `O=C(CS)NCCCCCCNC(=O)[C@H]1C[C@H]2C(=O)NCC(=O)N2[C@H]1c1ccc(O)cc1` has a composite z-score of 0.621. `COCCOC(=O)N1C(=O)[C@@]2(c3cc(C#CCCO)ccc31)[C@H](c1ccc(O)cc1)N1[C@H](c3ccccc3)[C@H](c3ccccc3)OC(=O)[C@H]1[C@@H]2C(N)=O` gave a composite z-score of 1.73. With `CC(C)(C)N1CC=CC23O[C@@H]4/C=C\CCCOC(=O)C4[C@H]2C(=O)N(CCO)[C@@H]3C1=O` (some centres undefined) the composite z-score was 0.29.
